The target in assay [1] is T1, Serine/threonine-protein kinase Nek9 (Homo sapiens) (UniProt Q8TD19).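 Note: each value is a mean percent inhibition of NEK9.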
T1 sequence (whole entry): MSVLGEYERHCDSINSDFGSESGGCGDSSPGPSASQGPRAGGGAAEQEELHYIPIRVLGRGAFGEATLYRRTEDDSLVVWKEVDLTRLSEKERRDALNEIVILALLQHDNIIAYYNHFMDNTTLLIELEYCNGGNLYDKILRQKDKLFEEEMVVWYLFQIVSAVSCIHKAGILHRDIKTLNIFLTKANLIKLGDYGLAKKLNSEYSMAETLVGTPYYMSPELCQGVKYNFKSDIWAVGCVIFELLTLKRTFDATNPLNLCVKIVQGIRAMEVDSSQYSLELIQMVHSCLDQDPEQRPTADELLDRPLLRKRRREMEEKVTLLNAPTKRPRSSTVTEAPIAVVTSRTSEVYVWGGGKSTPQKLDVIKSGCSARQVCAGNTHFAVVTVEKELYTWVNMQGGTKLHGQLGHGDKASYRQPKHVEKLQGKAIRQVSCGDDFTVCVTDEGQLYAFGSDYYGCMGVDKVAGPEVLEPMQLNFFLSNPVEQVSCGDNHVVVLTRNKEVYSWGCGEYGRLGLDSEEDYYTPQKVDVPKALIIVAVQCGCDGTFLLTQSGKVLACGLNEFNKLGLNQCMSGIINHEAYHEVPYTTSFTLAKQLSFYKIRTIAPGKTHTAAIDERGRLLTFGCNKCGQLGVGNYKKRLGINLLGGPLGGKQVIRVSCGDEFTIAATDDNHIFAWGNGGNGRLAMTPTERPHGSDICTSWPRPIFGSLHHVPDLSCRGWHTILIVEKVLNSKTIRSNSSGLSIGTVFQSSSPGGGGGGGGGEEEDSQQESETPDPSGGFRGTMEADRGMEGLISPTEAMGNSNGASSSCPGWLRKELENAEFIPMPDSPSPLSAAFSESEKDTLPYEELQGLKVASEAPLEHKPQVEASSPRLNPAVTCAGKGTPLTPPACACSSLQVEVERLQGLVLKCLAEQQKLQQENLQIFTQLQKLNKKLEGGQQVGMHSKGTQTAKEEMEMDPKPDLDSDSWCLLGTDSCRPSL
To be noted: at 1 µM.

Assay [2] concerns the target Serine/threonine-protein kinase PLK1 (Homo sapiens) (UniProt P53350). The following applies: at 0.1 µM.
Assay [3] has the same target. The following applies: at 1 µM.
For assay [4], the target named is T2, Dual specificity protein kinase TTK (Homo sapiens) (UniProt P33981).
T2 sequence (whole entry): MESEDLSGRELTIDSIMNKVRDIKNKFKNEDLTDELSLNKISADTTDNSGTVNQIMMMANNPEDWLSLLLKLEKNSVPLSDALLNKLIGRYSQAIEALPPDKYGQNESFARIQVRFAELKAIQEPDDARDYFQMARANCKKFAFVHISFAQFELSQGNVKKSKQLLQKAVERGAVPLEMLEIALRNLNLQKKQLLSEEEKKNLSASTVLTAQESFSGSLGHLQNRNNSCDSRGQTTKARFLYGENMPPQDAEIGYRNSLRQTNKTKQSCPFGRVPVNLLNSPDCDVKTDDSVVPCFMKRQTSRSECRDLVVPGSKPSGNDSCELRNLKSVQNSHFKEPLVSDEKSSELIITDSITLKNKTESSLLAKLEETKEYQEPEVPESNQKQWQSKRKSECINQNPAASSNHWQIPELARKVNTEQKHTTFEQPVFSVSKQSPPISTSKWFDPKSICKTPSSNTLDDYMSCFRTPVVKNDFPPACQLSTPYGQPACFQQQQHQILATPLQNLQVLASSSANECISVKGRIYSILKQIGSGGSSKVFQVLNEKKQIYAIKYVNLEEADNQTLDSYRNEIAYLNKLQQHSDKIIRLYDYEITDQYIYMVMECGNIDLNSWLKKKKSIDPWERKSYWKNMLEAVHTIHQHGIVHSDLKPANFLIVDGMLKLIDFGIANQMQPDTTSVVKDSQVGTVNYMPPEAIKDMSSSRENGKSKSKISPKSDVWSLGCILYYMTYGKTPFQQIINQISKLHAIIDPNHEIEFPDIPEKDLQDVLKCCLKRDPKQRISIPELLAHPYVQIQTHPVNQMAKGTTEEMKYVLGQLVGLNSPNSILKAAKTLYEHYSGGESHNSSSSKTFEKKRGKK
To be noted: at 0.1 µM.

Assay [5] has as its system T3, Receptor-type tyrosine-protein kinase FLT3 (Homo sapiens), P36888 [D835Y].
T3 sequence (whole entry): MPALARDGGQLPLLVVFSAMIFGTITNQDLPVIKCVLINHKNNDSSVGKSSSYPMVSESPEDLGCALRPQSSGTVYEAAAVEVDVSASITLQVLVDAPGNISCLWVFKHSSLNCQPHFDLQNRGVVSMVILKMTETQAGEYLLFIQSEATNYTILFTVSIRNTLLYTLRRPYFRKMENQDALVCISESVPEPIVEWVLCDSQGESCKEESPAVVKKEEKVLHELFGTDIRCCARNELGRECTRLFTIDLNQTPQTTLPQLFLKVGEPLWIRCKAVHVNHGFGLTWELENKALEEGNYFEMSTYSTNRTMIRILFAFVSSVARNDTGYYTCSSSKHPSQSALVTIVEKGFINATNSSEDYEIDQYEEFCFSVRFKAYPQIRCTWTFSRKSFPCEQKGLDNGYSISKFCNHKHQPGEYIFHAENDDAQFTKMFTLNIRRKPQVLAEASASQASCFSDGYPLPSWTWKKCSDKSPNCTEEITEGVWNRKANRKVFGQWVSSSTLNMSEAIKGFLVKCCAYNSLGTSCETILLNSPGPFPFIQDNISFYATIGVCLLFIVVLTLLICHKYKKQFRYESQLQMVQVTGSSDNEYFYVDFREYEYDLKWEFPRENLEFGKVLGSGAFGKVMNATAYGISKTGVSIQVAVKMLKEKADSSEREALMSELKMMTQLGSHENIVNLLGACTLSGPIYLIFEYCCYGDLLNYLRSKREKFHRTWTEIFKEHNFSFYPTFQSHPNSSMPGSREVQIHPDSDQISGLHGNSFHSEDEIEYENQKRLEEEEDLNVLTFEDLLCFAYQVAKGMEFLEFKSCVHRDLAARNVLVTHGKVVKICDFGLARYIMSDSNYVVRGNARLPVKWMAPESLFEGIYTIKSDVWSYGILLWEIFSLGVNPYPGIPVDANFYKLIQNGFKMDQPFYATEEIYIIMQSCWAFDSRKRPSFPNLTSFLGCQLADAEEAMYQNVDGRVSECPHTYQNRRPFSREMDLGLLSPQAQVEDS
The following applies: at 1 µM.

For assay [6], the target named is Vascular endothelial growth factor receptor 3 (Homo sapiens) (UniProt P35916). The following applies: at 0.1 µM.
The target is the same in assay [7]. The following applies: at 1 µM.
In assay [8] the target is Macrophage colony-stimulating factor 1 receptor (Homo sapiens) (UniProt P07333). The following applies: at 0.1 µM.
Assay [9] has the same target. The following applies: at 1 µM.
Assay [10] concerns the target Tyrosine-protein kinase Fyn (Homo sapiens) (UniProt P06241). To be noted: at 0.1 µM.

Chain of Tyrosine-protein kinase Fyn (Homo sapiens) (P06241 2-537 limits assumed): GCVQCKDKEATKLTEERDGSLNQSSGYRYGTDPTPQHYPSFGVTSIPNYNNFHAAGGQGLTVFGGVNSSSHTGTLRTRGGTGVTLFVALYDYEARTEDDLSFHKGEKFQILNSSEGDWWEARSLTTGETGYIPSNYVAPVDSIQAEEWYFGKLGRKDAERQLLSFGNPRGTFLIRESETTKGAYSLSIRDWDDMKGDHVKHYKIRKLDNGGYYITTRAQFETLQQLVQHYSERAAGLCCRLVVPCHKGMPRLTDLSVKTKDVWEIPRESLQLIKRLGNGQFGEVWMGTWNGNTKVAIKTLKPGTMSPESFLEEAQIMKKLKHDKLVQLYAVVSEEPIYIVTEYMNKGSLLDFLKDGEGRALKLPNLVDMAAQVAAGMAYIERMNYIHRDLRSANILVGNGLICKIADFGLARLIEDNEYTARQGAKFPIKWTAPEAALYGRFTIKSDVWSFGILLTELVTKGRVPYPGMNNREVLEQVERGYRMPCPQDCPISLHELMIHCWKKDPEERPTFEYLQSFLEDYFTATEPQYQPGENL
Chain of Macrophage colony-stimulating factor 1 receptor (Homo sapiens) (P07333 whole entry): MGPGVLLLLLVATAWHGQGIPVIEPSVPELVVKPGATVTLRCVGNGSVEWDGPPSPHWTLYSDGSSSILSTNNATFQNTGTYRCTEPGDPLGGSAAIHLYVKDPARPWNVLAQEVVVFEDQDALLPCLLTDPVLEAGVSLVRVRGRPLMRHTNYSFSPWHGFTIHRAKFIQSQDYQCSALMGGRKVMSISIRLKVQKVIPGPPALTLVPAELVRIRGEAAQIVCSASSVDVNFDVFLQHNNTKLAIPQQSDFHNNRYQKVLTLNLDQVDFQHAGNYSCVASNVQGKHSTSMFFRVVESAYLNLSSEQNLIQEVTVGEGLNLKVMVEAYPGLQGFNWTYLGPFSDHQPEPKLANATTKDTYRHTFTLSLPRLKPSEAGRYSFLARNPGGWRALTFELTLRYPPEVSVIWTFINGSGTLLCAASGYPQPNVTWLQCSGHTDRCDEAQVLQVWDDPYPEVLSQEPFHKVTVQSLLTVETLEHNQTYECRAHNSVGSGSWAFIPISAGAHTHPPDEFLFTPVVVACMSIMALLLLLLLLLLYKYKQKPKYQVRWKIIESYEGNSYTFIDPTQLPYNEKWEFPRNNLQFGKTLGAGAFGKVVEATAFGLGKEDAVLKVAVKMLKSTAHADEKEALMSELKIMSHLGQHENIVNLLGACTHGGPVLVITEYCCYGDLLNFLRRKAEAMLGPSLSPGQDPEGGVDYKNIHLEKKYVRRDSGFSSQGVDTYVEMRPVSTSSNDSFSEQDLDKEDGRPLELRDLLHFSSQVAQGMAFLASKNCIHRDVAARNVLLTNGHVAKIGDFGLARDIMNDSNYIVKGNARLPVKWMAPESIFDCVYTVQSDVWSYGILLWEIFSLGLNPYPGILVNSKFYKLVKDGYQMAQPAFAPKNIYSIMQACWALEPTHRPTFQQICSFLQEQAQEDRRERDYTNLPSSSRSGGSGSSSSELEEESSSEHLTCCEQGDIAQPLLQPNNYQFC
Chain of Serine/threonine-protein kinase PLK1 (Homo sapiens) (P53350 whole entry): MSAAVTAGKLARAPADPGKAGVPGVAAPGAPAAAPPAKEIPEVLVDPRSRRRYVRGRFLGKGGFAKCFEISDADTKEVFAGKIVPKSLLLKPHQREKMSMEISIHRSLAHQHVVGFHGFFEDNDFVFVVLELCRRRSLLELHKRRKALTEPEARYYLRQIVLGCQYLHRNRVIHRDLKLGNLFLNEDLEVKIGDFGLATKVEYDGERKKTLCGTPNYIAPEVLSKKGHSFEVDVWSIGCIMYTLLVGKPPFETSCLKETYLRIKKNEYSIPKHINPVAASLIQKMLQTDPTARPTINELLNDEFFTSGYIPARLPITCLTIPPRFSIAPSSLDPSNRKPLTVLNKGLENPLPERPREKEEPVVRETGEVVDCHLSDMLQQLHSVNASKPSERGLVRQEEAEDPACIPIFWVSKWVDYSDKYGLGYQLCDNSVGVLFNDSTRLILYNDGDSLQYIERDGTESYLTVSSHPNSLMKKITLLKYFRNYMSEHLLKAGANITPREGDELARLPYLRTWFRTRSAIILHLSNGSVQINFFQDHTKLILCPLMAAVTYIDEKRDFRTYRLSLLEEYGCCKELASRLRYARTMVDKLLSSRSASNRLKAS
Chain of Vascular endothelial growth factor receptor 3 (Homo sapiens) (P35916 whole entry): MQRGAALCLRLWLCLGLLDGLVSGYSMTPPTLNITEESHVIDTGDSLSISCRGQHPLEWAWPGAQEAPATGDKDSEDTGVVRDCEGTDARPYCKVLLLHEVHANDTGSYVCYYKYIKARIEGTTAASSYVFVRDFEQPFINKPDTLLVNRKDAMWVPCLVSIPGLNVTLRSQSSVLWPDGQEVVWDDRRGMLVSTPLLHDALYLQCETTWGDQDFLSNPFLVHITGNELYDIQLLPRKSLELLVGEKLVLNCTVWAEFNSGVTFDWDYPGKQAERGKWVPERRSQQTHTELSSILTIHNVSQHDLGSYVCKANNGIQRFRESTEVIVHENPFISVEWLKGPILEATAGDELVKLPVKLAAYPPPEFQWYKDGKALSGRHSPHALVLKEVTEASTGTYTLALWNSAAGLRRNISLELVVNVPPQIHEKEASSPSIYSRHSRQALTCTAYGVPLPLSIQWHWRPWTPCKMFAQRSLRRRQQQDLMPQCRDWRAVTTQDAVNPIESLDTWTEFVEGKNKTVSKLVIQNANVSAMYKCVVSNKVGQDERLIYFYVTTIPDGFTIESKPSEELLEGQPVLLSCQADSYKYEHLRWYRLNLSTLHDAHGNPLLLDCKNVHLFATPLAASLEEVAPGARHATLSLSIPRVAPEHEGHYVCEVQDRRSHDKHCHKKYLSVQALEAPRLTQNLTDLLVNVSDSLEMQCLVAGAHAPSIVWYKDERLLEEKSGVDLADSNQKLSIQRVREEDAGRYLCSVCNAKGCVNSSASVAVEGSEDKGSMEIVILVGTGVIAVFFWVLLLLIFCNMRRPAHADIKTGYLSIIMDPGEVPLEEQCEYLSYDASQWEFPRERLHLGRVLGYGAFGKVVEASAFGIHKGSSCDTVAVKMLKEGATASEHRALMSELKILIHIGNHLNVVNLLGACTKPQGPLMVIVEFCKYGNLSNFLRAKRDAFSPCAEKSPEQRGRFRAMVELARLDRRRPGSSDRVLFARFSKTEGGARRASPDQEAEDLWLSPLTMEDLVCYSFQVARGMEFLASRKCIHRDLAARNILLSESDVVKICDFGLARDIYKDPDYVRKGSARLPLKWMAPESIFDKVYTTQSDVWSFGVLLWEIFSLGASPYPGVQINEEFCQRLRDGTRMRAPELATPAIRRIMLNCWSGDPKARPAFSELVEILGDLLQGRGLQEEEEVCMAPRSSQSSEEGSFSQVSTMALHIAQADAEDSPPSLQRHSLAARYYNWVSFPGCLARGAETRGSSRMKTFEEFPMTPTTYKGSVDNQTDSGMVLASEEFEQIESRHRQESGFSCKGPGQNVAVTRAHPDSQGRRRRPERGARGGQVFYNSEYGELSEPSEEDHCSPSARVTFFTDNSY

Regarding `CCN1CCC(CC(=O)Nc2n[nH]c3nnc(-c4cccc(F)c4F)cc23)CC1`, the inhibition in [1] is -3.93%; in [2], 2.14%; in assay [3], -0.76%; in assay [4], 4.15%; in assay [5] it was -2.23%; in assay [6], 1.01%. The inhibition in [7] is 1.82%; in assay [8] it was -1.12%; in assay [9], 5.72%; in [10] it was -0.21%.

With `Clc1ccc(-c2nn3ncccc3c2-c2ccnc(Nc3ccccc3)n2)cc1`, the inhibition in assay [1] is -3.71%; in [2], -9.28%; in assay [3], 3.17%; in [4] it was 3.63%; in [5], -0.74%; in assay [6], 4.99%. Further, the inhibition amounted to 16.2% in [7], 4.3% in [8], 32.3% in [9] and 9.12% in assay [10].

In the case of `COC(=O)Nc1nc2ccc(S(=O)(=O)c3ccc(NC(=O)Nc4cc(C(F)(F)F)ccc4F)cc3)cc2[nH]1`, the inhibition in assay [1] is 7.16%; in [2] it was 3.83%; in assay [3], 2.15%; in assay [4], 5.04%; in assay [5], 7.26%; in [6], 0.23%. For the same molecule, the inhibition in assay [7] was 0.36%; in assay [8], -1.07%; in assay [9], 2.06%; in assay [10], 1.02%.

As for `CNC(=O)c1cc(-c2ccc(F)cc2)cc(-c2ccc(S(=O)(=O)N3CCCC3)cc2)c1N`, the inhibition in [1] turned out to be 7.69%; in assay [2], 2.97%; in [3], 3.38%; in assay [4], 4.67%; in assay [5], 5.93%; in assay [6] it was 0.74%. Besides, the inhibition is 2.49% in [7], 0.47% in [8], 1.28% in assay [9] and 1.22% in [10].

For `COc1ccc2[nH]c3c4[nH]c5ccc(OC)cc5c4c4c(c3c2c1)C(=O)NC4=O`, the inhibition amounted to 2.1% in assay [1]; 3.01% in assay [2]; 9.29% in [3]; 15.5% in assay [4]; 92.7% in assay [5]; 18.5% in assay [6]. Moreover, the inhibition in [7] is 63.5%; in [8] it was 12.9%; in assay [9] it was 50.9%; in [10], 3.62%.

As to `COc1cccc(-c2c[nH]c3c(N/N=C/c4ccncc4)ncnc23)c1`, the inhibition in assay [1] amounted to 5.28%; in [2], 2.36%; in assay [3], 1.97%; in assay [4], 7.43%; in [5], 62.7%; in assay [6] it was 4.35%. Also, the inhibition stood at 29.5% in assay [7], 21.6% in [8], 68.6% in assay [9] and 14.4% in assay [10].

Take `CCc1nn2ncccc2c1-c1ccnc(NC2CC2)n1`: the inhibition in [1] was 9.21%; in [2], 1.29%; in assay [3], 4.87%; in assay [4], -1.9%; in assay [5], 8.73%; in [6], 4.93%. Further, the inhibition stood at 4.12% in assay [7], 2.72% in [8], 4.83% in assay [9] and 1.74% in assay [10].

On to `Nc1ncc(-c2cccc(S(N)(=O)=O)c2)c2scc(-c3ccc(F)c(Cl)c3)c12`, for which the inhibition in assay [1] was -0.67%; in assay [2], 4.55%; in assay [3] it was 2.5%; in assay [4], 5.8%; in assay [5], -1.46%; in [6] it was 5.73%. The inhibition in [7] is 12.6%; in assay [8] it was 6.9%; in [9], 43.7%; in assay [10], 7.81%.

Take `Cc1ccc2c(-c3ccnc(Nc4ccccc4)n3)c(-c3ccc(F)cc3)nn2n1`: the inhibition in assay [1] was 5.94%; in [2], 1.63%; in assay [3] it was 1.62%; in [4], 4.36%; in assay [5] it was -2.14%; in [6] it was 5.68%. Also, the inhibition in [7] amounted to 28.3%; in assay [8] it was 10.5%; in assay [9], 45.1%; in assay [10], 18.7%.

These data come from ChEMBL document CHEMBL1961873, “Compounds: GSK PKIS; Assays: Nanosyn kinase panel” (2012).
